The structures appear in SMILES notation. Unmarked numbers belong to inactive results. Records with an inconclusive call do not appear. The source made the active and inactive calls. Unless noted, the call rests on the fitted dose curve; in most records, active means well fitted curve in the direction sought with a large enough effect in the repeat runs; inconclusive means weak or mixed curves; inactive means no such curve, though single readings can be large; an effect the other way counts as inactive or inconclusive.

A short description of experiment [1]: qHTS assay to identify small molecule agonists of H2AX (AID 1224845; active means well fitted activation curve with a large enough effect in the signal ratio in the repeat runs, not every such curve was filed as active; the % refers to the signal ratio; further: potency means the concentration at half of the fitted maximal effect). The method, boiled down:
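Wild-type CHO-K1 cells plated overnight, then exposed 3 hr at 37C to compounds at 15 concentrations (0.76% DMSO). Lysed, then HTRF anti-pH2AX(S139)-cryptate/anti-H2AX-d2 detection after 24 hr at room temperature; emissions 665 and 620 nm.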

The nature of experiment [2]: qHTS assay to identify small molecule agonists of the hypoxia (HIF-1) signaling pathway (AID 1224846; active means well fitted activation curve with a large enough effect in the signal ratio in the repeat runs, not every such curve was filed as active; the % refers to the signal ratio). The method, boiled down:
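Hypoxia-pathway activation was scored as increased beta-lactamase from an HRE-controlled reporter in ME-180 cells; plated at 2,000 cells per well with 0.5% dialyzed FBS, they were exposed 17 hrs to compounds and then given CCF4-AM.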

The nature of experiment [3]: qHTS assay to identify small molecule agonists of H2AX - cell viability counter screen (AID 1224847; calls by dose curve; further: top concentration of the series differs between compounds; nearly all actives have a fitted effect of over 30% in size). An outline of the steps: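 CHO-K1 cells plated overnight at 37C, then exposed 3 h at 37C to compounds at 15 concentrations (0.76% DMSO final). Viability by CellTiter-Glo luminescence after 30 min at room temperature.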
The nature of experiment [4]: qHTS RealTime-Glo MT Cell Viability Assay in HEK293 cells - 32 hour (AID 1224868). Further: nearly all actives have a fitted effect of over 50% in size. Further: potency means the concentration at half of the fitted maximal effect. An outline of the steps: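 HEK293 cells seeded with NanoLuc/prosubstrate reagent, rested 5 h at 37 C, then dosed and kept at 37 C up to 40 h. Nonlytic real-time luminescence from viable cells read at 0, 8, 16, 24, 32 and 40 h.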
The nature of experiment [5]: A CellTox Green Cytotoxicity Assay to monitor cytotoxicity in HEK293 cells - 0 hour (AID 1224869). Further: nearly all actives have a fitted effect of over 50% in size. The method, boiled down:
(§1)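 Seeding of HEK293 cells together with cytotoxicity dye preceded a 5 h incubation at 37 C/5% CO2. Test compounds in DMSO were then added and fluorescence monitored across 40 h.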

Experiment [6] can be described thus: qHTS RealTime-Glo MT Cell Viability Assay in HepG2 cells - 40 hour (AID 1224870). Further: nearly all actives have a fitted effect of over 50% in size. The method, boiled down: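 HepG2 cells mixed with RealTime-Glo MT reagents (NanoLuc plus cell-permeant prosubstrate) were seeded at 600 cells/well, incubated 5 h at 37 C/5% CO2, then pinned with compounds in DMSO; nonlytic luminescence tracked viability during 40 h treatment.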

Experiment [7] is described as follows: A CellTox Green Cytotoxicity Assay to monitor cytotoxicity in HEK293 cells - 40 hour (AID 1224871). Further: nearly all actives have a fitted effect of over 45% in size. The method, boiled down: as §1
Experiment [8] can be described thus: qHTS assay to identify small molecule antagonists of the estrogen related receptor (ERR) signaling pathway from Tox21 library (AID 1224848). Further: nearly all actives have a fitted effect of over 50% in size. Further: potency means the concentration at half of the fitted maximal effect. The method, boiled down: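 Cells: ERR line, 2,000/well; 6 h preincubation 37 C/5% CO2. Cpd in DMSO via pin tool; 18 h, 37 C. ONE-Glo, 30 min RT, luminescence.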
The nature of experiment [9]: qHTS assay to identify small molecule agonists of the estrogen related receptor (ERR) signaling pathway from Tox21 library (AID 1224849; calls by dose curve; further: nearly all actives have a fitted effect of over 15% in size). The conditions noted are these: ERR reporter cell line, ONE-Glo luciferase, 18 h; at 92.4 µM (top of the series) unless noted. An outline of the steps: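 Six hours post-seeding at 37 C/5% CO2, ERR cells receive DMSO-solubilised compounds; after 18 h at 37 C, ONE-Glo reagent is applied and luminescence recorded.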

Experiment [10] in a line: qHTS RealTime-Glo MT Cell Viability Assay in HepG2 cells - 24 hour (AID 1224867). Further: nearly all actives have a fitted effect of over 50% in size. The method, boiled down:
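HepG2 cells (600/well) were dispensed with RealTime-Glo reagents, incubated 5 h at 37 °C, then treated with compounds in DMSO for up to 40 h. Nonlytic NanoLuc luminescence reflecting viable cells was read at each stated time point.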
On the % scale 0 is the no-effect control and ±100 the full control effect.

For the compound `CCCSC(=O)N(CCC)CCC`, the Potency result in experiment [1], in experiment [3], in experiment [4], in experiment [5], in experiment [6] and in experiment [7] was “inactive” throughout. Moreover, the compound was called inactive in [2].
Take `CCOC(=O)/C=C(C)/C=C/C[C@@H](C)CCCC(C)C`: the Potency in experiment [1] is 113 µM (active). Moreover, in experiment [2], the call was inactive. Also, the Potency entry in [4], in experiment [5], in experiment [6] and in experiment [7] was “inactive” each time.
As for `O=[N+]([O-])c1cccc2c([N+](=O)[O-])cccc12`, the Potency result in experiment [1], in [10], in experiment [5], in experiment [6] and in [7] was “inactive” in each case. For the same compound, the outcome in [2] was inactive. The results for the Potency in [8] and in experiment [4] were 30.8 µM (active) and 49.2 µM (active), respectively. In experiment [9], the activity change, positive = activation is -66%.
Consider `O=C(Nc1ccccc1)c1ccccc1I`, for which the Potency result in [1], in experiment [10], in [4], in experiment [5], in experiment [6] and in [7] was “inactive” each time. The call in experiment [2] was inactive.
For `CCC/C(=N\OCC)C1=C(O)CC(CC(C)SCC)CC1=O` (centres undefined), the Potency result in [1], in [10], in [5], in [6] and in [7] was “inactive” each time. In experiment [2], the compound was called inactive.
As for `C[C@@H]1CN(C2CCC(C#N)(c3ccc(F)cc3)CC2)CC[C@]1(C(=O)O)c1ccccc1` (some centres undefined), the Potency result in experiment [1], in experiment [3], in [8], in [10], in experiment [4] and in experiment [5] was “inactive” in each case. In addition, the Potency result in experiment [6] and in experiment [7] was “inactive” throughout. Further, in experiment [9], the activity change, positive = activation was 0.0799% [at 42.5 µM].
As to `Nc1c(Br)cc([N+](=O)[O-])cc1[N+](=O)[O-]`, the Potency result in experiment [1], in [10], in [4], in [5], in experiment [6] and in experiment [7] was “inactive” each time. Further, the result in [2] was inactive. Also, in experiment [9], the activity change, positive = activation was -26.5%.
For the compound `CC(=O)[C@H]1CC[C@H]2[C@@H]3CC[C@H]4C[C@H](O)CC[C@]4(C)[C@H]3C(=O)C[C@]12C`, the Potency entry in experiment [1], in experiment [3], in [10], in [5], in experiment [6] and in experiment [7] was “inactive” throughout. In addition, the activity change, positive = activation in experiment [9] was -14.9% [at 42.5 µM].
On to `CNC(=O)Oc1c(C(C)(C)C)cc(C)cc1C(C)(C)C`, for which the Potency entry in experiment [1], in [3], in [4], in [5], in experiment [6] and in experiment [7] was “inactive” in each case. Moreover, the call in experiment [2] was inactive.
On to `C[C@]1(O)CC[C@H]2[C@@H]3CCC4=CC(=O)CC[C@]4(C)[C@@]3(F)[C@@H](O)C[C@@]21C`, for which the Potency entry in experiment [1], in experiment [3], in experiment [4], in experiment [5], in experiment [6] and in experiment [7] was “inactive” each time. In addition, the call in experiment [2] was inactive.
Turning to `OC(Cn1cncn1)(c1ccc(F)cc1)c1ccccc1F` (centres undefined), the Potency entry in experiment [1], in experiment [10], in [4], in experiment [5], in experiment [6] and in [7] was “inactive” each time. In addition, in experiment [2], the outcome was inactive.
For the compound `O=[N+]([O-])c1cccc(O)c1`, the Potency result in experiment [1], in [10], in [4], in [5], in [6] and in [7] was “inactive” in each case. For the same compound, the result in [2] was inactive.
With `O=[N+]([O-])c1cccc2cccnc12`, the Potency result in experiment [1], in experiment [3], in experiment [4], in experiment [6] and in experiment [7] was “inactive” each time. Besides, in experiment [2], the result was inactive.
Regarding `CC(C(O)c1ccccc1)N(C)C/C=C/c1ccccc1` (centres undefined), the Potency result in [1], in experiment [10], in experiment [5], in experiment [6] and in experiment [7] was “inactive” throughout. For the same compound, in experiment [2], the compound was called inactive.
In the case of `NC(=O)c1cc([N+](=O)[O-])cc([N+](=O)[O-])c1`, the Potency result in [1], in experiment [3], in experiment [4], in [6] and in experiment [7] was “inactive” throughout. The call in experiment [2] was inactive.
With `Cc1cnc[nH]1`, the Potency result in [1], in experiment [3], in experiment [4], in [5], in experiment [6] and in experiment [7] was “inactive” in each case. The compound was classed as inactive in experiment [2].
On to `CC(C)(C)C(=O)C(Oc1ccc(Cl)cc1)n1cncn1` (centres undefined), for which the Potency entry in experiment [1], in experiment [3], in experiment [10], in [5], in experiment [6] and in experiment [7] was “inactive” throughout.
Turning to `C#C[C@]1(O)C=C[C@H]2[C@@H]3CCC4=CC(=O)CC[C@@H]4[C@H]3CC[C@@]21CC`, in [1], the Potency was 19.6 µM (active). Besides, the Potency entry in experiment [3], in [10] and in [6] was “inactive” throughout.
For the compound `COC(=O)C1=CCCN(C)C1`, the Potency result in experiment [1], in [3], in [10], in experiment [4], in [5] and in [6] was “inactive” in each case. The Potency entry in experiment [7] is “inactive”.
For `O=C(Cc1ccccc1)OCc1ccccc1`, the Potency entry in [1], in [3], in experiment [4], in [5] and in [6] was “inactive” each time.
As to `CNCC(=O)c1ccc(O)c(O)c1`, the call in [2] was inactive. Further, the Potency entry in [3], in experiment [10], in experiment [4], in experiment [5], in experiment [6] and in experiment [7] was “inactive” in each case.
With `COc1cccc2c1cc([N+](=O)[O-])c1c(C(=O)O)cc3c(c12)OCO3`, the Potency entry in [3], in experiment [10], in experiment [5], in experiment [6] and in experiment [7] was “inactive” in each case. The values for the Potency in experiment [8] and in experiment [4] were 4.86 µM (active) and 2.45 µM (active), respectively. Further, the activity change, positive = activation in experiment [9] is -37.1%.
Regarding `CC1=C(C(=O)Nc2ccccc2)S(=O)(=O)CCO1`, the Potency result in experiment [1], in experiment [3] and in [10] was “inactive” in each case. Besides, the Potency in experiment [4] is 48.9 µM (active).
For `Cc1ncc(CNC(=O)N(CCCl)N=O)c(N)n1`, the Potency result in experiment [1], in experiment [3], in experiment [10], in experiment [4], in experiment [5] and in [6] was “inactive” in each case. For the same compound, in experiment [7], the Potency entry was “inactive”.
For `O=[N+]([O-])c1ccc(CBr)cc1`, the Potency entry in [1], in experiment [3], in experiment [10], in experiment [4], in [5] and in experiment [6] was “inactive” each time. Moreover, the Potency entry in [7] was “inactive”.
In the case of `C=C(C)CN(CC)c1c([N+](=O)[O-])cc(C(F)(F)F)cc1[N+](=O)[O-]`, the Potency result in experiment [1], in experiment [8], in experiment [4], in experiment [5] and in experiment [6] was “inactive” in each case. The activity change, positive = activation in experiment [9] was 1.77%.
On to `CCCCOP(=O)(O)OCCCC`, for which the call in [2] was inactive. The Potency entry in experiment [10], in experiment [4], in experiment [5], in [6] and in [7] was “inactive” throughout.

Source of the values: PubChem BioAssay (Tox21).
